Data: PubChem BioAssay AID2284127 (EPA ToxCast)
Activity calls are given as the source filed them. Rule for the calls: active = hit-call score of the fitted dose curve at least 0.9, where 1 is the maximum; inactive = score below 0.9.

The compounds below were run against human Receptor-type tyrosine-protein phosphatase F (PTPRF/LAR), PTPRF (gene 5792) (UniProt P10586) (assay: ERF_TW_ENZ_hPTPRF: Eurofins (ERF) Enzymatic LeadHunter Assay for human Receptor-type tyrosine-protein phosphatase F (PTPRF/LAR)).
Chain of human Receptor-type tyrosine-protein phosphatase F (PTPRF/LAR), PTPRF (gene 5792) (P10586 whole entry, looked up): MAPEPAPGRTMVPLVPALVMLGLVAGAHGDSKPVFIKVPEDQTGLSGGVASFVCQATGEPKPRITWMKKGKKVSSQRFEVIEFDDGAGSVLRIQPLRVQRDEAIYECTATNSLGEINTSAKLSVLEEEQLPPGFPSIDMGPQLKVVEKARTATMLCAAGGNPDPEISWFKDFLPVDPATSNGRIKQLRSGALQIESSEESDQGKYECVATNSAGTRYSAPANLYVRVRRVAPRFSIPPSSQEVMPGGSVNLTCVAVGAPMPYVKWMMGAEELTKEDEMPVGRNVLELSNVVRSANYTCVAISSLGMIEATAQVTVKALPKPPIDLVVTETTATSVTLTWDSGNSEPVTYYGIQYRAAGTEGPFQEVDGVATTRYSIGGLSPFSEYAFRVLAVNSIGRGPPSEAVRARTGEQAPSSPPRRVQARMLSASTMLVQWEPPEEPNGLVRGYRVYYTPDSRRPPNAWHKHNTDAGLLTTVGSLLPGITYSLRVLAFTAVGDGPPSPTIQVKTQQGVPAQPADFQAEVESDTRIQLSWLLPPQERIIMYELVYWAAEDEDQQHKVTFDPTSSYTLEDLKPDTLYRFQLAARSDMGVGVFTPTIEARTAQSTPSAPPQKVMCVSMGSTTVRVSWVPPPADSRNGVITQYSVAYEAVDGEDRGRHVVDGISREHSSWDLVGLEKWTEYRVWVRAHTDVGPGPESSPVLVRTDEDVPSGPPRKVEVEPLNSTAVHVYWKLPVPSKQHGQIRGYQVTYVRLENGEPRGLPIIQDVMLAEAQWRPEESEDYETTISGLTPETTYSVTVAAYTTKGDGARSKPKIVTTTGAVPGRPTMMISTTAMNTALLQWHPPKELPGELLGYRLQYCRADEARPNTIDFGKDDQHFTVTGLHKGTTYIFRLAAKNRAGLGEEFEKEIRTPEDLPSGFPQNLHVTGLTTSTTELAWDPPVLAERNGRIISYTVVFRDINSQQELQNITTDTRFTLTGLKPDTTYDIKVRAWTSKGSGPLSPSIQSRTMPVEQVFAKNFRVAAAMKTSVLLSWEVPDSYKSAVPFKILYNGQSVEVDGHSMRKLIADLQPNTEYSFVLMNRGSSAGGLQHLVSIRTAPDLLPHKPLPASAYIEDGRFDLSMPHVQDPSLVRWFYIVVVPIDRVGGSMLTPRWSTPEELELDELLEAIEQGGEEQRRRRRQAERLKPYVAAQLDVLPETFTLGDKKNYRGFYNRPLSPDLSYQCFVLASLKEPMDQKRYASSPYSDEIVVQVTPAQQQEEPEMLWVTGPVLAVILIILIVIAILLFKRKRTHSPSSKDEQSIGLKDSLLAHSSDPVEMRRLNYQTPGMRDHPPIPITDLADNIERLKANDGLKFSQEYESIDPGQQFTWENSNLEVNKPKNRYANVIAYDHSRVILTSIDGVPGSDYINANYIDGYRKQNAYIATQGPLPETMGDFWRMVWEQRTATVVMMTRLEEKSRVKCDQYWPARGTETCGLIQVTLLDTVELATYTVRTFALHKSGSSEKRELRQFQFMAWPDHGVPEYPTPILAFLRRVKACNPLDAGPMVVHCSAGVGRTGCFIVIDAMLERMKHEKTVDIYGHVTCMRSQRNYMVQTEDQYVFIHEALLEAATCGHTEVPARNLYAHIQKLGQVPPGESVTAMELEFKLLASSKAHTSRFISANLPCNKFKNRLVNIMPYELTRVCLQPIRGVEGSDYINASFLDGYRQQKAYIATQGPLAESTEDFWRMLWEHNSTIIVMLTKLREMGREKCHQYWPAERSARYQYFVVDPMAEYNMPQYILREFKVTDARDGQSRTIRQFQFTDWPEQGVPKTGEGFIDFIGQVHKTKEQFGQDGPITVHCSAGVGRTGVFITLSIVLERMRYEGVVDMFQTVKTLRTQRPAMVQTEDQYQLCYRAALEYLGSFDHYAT
Method: ERF_TW_ENZ_hPTPRF is a biochemical, single-readout assay that uses extracted gene-proteins in a cell-free assay. Measurements were taken 1 hour after chemical dosing in a 96-well plate. See LAR Human Phosphatase Enzymatic Assay, Panlabs.ERF_TW_ENZ_hPTPRF is an assay component calculated from the ERF_TW_ENZ_hPTPRF assay. It is designed to measure enzyme activity using a type of enzyme reporter as detected by fluorescence intensity with spectrophotometry technology.Data from the assay component ERF_TW_ENZ_hPTPRF was analyzed at the assay endpoint, ERF_TW_ENZ_hPTPRF, in the positive analysis fitting direction relative to DMSO as the negative control and baseline of activity. Using a type of enzyme reporter, loss-of-signal activity can be used to understand changes in enzymatic activity as they relate to gene PTPRF. To generalize the intended target to other relatable targets, this assay endpoint is annotated to the phosphatase intended target family, where the subfamily is receptorasA tyrosine phosphatase.
Human recombinant protein phosphatase LAR expressed in E. coli is used. Test compound and/or vehicle is preincubated with 0.48 ng/ml enzymedouble dagger for 15 minutes at 37C in modified HEPES buffer pH 7.2. The reaction is initiated by addition of 10 uM DiFMUP for 60 minutes. Determination of the amount of DiFMU formed is read spectrofluorimetrically at 358 nm/450 nm. […]

Compound | AC50
O=C(/C=C/c1ccc(O)cc1)CC(=O)/C=C/c1ccc(O)cc1 | 5 µM (active)
